# Tests used:
# Test in all cases: PBM binding z-score (relative to random genomic background probes); higher = stronger binding; sequences stand for … in GC…GCGATTGACAGCGTAGAATGAAGG
# [1] = test system: FXR:RXRa (NR concentration 270 nM, RXRa partner concentration 90 nM)
# In short: (§1)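 Ligand-free nuclear receptor dimers were bound for 1 h to custom Agilent 4×180K protein-binding microarrays. Detection used antibodies against each partner (one per run). Binding z-scores rest on regression-normalized fluorescence, with random background probes as the reference.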
# [2] = test system: LXRa:RXRa (NR concentration 270 nM, RXRa partner concentration 90 nM)
# In short: as §1
# [3] = test system: LXRa homodimer (NR concentration 270 nM)
# In short: as §1
# [4] = test system: LXRb:RXRa (NR concentration 270 nM, RXRa partner concentration 90 nM)
# In short: as §1
# [5] = test system: LXRb homodimer (NR concentration 270 nM)
# In short: as §1
# [6] = test system: PPARa:RXRa (NR concentration 270 nM, RXRa partner concentration 90 nM)
# In short: as §1
# [7] = test system: PPARg:RXRa (NR concentration 180 nM, RXRa partner concentration 90 nM)
# In short: as §1
# [8] = test system: PPARg:RXRa 270nM:90nM, anti-RXR (NR concentration 270 nM, RXRa partner concentration 90 nM)
# In short: as §1
# [9] = test system: PPARg:RXRa 30nM:10nM, anti-RXR (NR concentration 30 nM, RXRa partner concentration 10 nM)
# In short: as §1
# [10] = test system: PPARg:RXRa 90nM:30nM, anti-RXR (NR concentration 90 nM, RXRa partner concentration 30 nM)
# In short: as §1
# [11] = test system: PPARg:RXRa DBDmut IVT, anti-RXR (DBD mutation: RXRa K156A/R161A, NR concentration 270 nM, RXRa partner concentration 90 nM)
# In short: as §1
# [12] = test system: PPARg:RXRa IVT, anti-PPARg (NR concentration 270 nM, RXRa partner concentration 90 nM)
# In short: as §1
# [13] = test system: PPARg DBDmut:RXRa IVT, anti-PPARg (DBD mutation: PPARg1 K132A/R137A, NR concentration 270 nM, RXRa partner concentration 90 nM)
# In short: as §1
# [14] = test system: PPARg DBDmut IVT, anti-PPARg (DBD mutation: PPARg1 K132A/R137A, NR concentration 270 nM)
# In short: as §1
# [15] = test system: PPARg homodimer (NR concentration 180 nM)
# In short: as §1
# [16] = test system: PXR:RXRa (NR concentration 270 nM, RXRa partner concentration 90 nM)
# In short: as §1
# [17] = test system: PXR homodimer (NR concentration 270 nM)
# In short: as §1
# [18] = test system: RARa:RXR (NR concentration 270 nM, RXRa partner concentration 90 nM)
# In short: as §1
# [19] = test system: RARa homodimer (NR concentration 270 nM)
# In short: as §1
# [20] = test system: RARb:RXRa (NR concentration 270 nM, RXRa partner concentration 90 nM)
# In short: as §1
Sequence,PBM binding z-score [1],PBM binding z-score [2],PBM binding z-score [3],PBM binding z-score [4],PBM binding z-score [5],PBM binding z-score [6],PBM binding z-score [7],PBM binding z-score [8],PBM binding z-score [9],PBM binding z-score [10],PBM binding z-score [11],PBM binding z-score [12],PBM binding z-score [13],PBM binding z-score [14],PBM binding z-score [15],PBM binding z-score [16],PBM binding z-score [17],PBM binding z-score [18],PBM binding z-score [19],PBM binding z-score [20]
CCGACTGGGGCAGAAAGGTTACCATACCATCCGG,0.35,0.432,-0.092,0.947,-1.04,2.03,1.69,2.6,0.687,2.03,1.62,2.01,-0.897,-0.652,1.04,0.796,-0.416,1.49,-0.549,1.74
CGAACGAGGGCATGAGTTGTTAGCAAATGCCGAT,0.401,0.0861,-0.503,0.156,-1.1,1.01,1.08,1.21,-0.27,0.425,3.23,2.05,-0.603,-0.6,-0.0331,0.251,-0.0972,0.245,-0.393,1.98
CCAAGCAGGCCAGGGTCACTCAAGCATTTCGCTT,2.12,1.76,-0.279,1.95,-0.754,3.07,0.977,1.81,-0.229,0.599,0.264,0.738,-0.543,-1.4,1.53,2.65,-0.14,3.4,0.312,2.61
ATGTCTAGGTAAAAGTTCAGTGAATCCCGAGGAT,0.745,1.33,1.16,0.843,0.542,3.76,7.03,6.9,5.57,7.4,1.33,3.13,0.931,0.765,1.17,1.87,1.49,1.77,0.698,2.39
GATAAAGGGTCAAGGCCAGAGTACGCGTATTGAT,7.29,5.43,0.637,4.49,0.548,6.28,6.56,6.32,3.17,5.23,3.62,4.58,0.966,0.381,3.16,4.19,0.42,5.07,0.732,5.26
TCTAGTTGGTCAAAGGTCACACCCTCGAAATGCG,5.49,5.27,4.32,5.41,1.92,6.69,11.6,10.1,10.3,12.2,3.68,6.43,1.66,0.719,6.91,6.04,2.22,7.62,4.33,5.02
AGAACGAGGGCAATGAGTTGATAGGACGGGTGGC,0.234,0.0995,-0.497,-0.197,-0.468,1.05,1.48,0.681,0.137,0.397,3.48,2.09,0.826,0.0416,-0.0695,1.12,5.45,0.114,-0.321,2
ATCTGTAGGTAACCAAGTTCAGTGAATGCCGAAC,0.276,0.775,0.477,0.549,0.153,1.05,0.635,0.922,0.0596,0.358,2.89,2.55,-0.123,0.924,0.414,2.03,1.73,0.813,0.332,1.08
GCAGACAGGTGAAACGCAGGTAACGCAGGGTGGC,-0.151,-0.229,-0.631,-0.357,-1.09,0.749,0.665,-0.038,-0.74,-0.0828,0.691,0.737,-0.603,-0.805,-0.678,-0.552,-0.857,0.395,-0.862,0.76
ATATGTAGGTTAGCTGGGTTCATTCAGACTAGGC,1.75,4.53,2.19,2.2,0.361,3.76,4.18,3.74,1.75,2.89,6.03,6.16,1.92,2.15,2.07,6.34,7.23,2.56,1.06,1.35
GCTAGTTGGTCAGCAAAAGGTCACACACCGGTCG,3.17,4.15,4.08,3.94,0.516,4.17,2.48,4.05,1.79,3.39,0.999,2.88,-0.1,-0.835,4.56,5.02,1.32,5.74,2.26,4.37
AATACAGGGTCATCGTAGGCCAGAGTCCGCACAG,7.16,6.35,2.6,4.52,1.21,5.96,6.83,5.83,2.39,4.51,2.98,4.32,0.922,0.82,2.39,4.96,0.483,4.93,0.764,4.45
ACTATTAGTTGATACGAGGGCAACCGATAGGTTG,0.829,0.48,0.407,0.266,0.576,0.327,0.752,0.283,0.308,0.272,0.641,1.17,1.01,1.4,0.764,1.34,0.799,0.922,0.828,1.28

# Source: the supplement of paper PMC6555819
